# Source: PubChem BioAssay
# Experiment: Plasmodium falciparum growth inhibition, primary screen, strain 3D7, DAPI fluorescence, 100 nL (AID 1184);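 also: parasites grown inside human red blood cells in medium with human serum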
# Settings: P. falciparum 3D7 growth, 3 d, higher = more signal
row,Compound,z-score
1,CCCC[C@@H]1C[C@H]1[C@@H](NC(=O)c1ccco1)c1ccc(-c2ccccc2)cc1,-0.937
2,O=C1O[C@@H](c2ccccc2)[C@@H](c2ccccc2)N2[C@@H](c3ccccc3OCCO)[C@]3(C(=O)Nc4ccc(C#CC5=CCCCC5)cc43)[C@@H](C(=O)N3CCCCCCC3)[C@H]12,-2
3,O=C1NC(=O)C2C1C=CC(C(O)c1cccs1)N2Nc1ccc(Cl)cc1Cl (stereo not drawn),-0.335
4,COC(=O)[C@]1(CCC(=O)OC(C)(C)C)N=C(c2ccc(OCCCO)cc2)O[C@@H]1c1ccccc1CN=[N+]=[N-],-2.03
5,COc1ccc(C(=O)Nc2ccc(CN3C(=O)[C@]4(O[C@H](CCO)[C@@H]([Si](C)(C)c5ccc(OC)cc5)[C@@H]4C)c4ccccc43)cc2)cc1,-2.82
6,CC1(C)C2C=C(C(O)C3C=CC4C(=O)NC(=O)C4N3Nc3ccc(Cl)cc3Cl)C[C@@H]1C2 (stereo partly drawn),0.665
7,C=C(COC)C(=O)CC[C@@H](OC(C)=O)c1ccc(CO)o1,0.216
8,COC(=O)c1c(CC[C@@H](CO)NC(=O)NCCn2cc(C3(O)CCCC3)nn2)oc(C(C)=O)c1C(=O)OC,-0.72
9,C=C(C(=O)CC[C@@H](OC(=O)c1cccnc1)c1ccccc1OCCO)C(C)C,-2.27
10,CCOC(=O)C[C@H]1[C@H](OC(=O)c2ccc(C(=O)c3ccccc3)cc2)[C@@H](NC(=O)c2ccccc2)c2cc(OCCCO)ccc2N1C(=O)c1ccc2ccccc2n1,-1.43
11,COc1cc(NN2C(C(O)c3ccco3)C=CC3C(=O)N(c4ccccc4)C(=O)C32)cc(OC)c1OC (stereo not drawn),-0.372
12,COCCCNC(=O)[C@@]1(C)c2ccccc2C(=O)N(C(C)C)[C@H]1c1ccc(CO)cc1,-0.176
13,COc1cc2c(cc1OC)CN(C(=O)[C@@H]1[C@H]3C(=O)O[C@H](c4ccccc4)[C@H](c4ccccc4)N3[C@H](c3ccc(O)cc3)[C@@]13C(=O)Nc1ccccc13)CC2,-1.42
14,O=C(NC1CC1)[C@@H]1c2ccccc2C(=O)N(Cc2ccccc2Cl)[C@H]1c1ccc(CO)cc1,-0.46
15,O=C1c2ccccc2[C@](Cc2ccccc2I)(C(=O)NCC(F)(F)F)[C@H](c2ccc(CO)cc2)N1Cc1ccccc1Cl,-0.562
16,Cc1ccc(S[C@]2(C(=O)O)CC(=O)N(C(C)C)[C@@H]2c2ccc(CO)cc2I)cc1,0.14
17,COc1ccc(C#Cc2ccc3c(c2)[C@]2(C(=O)N3)[C@H](C(=O)NC[C@H](O)c3ccccc3)[C@H]3C(=O)O[C@H](c4ccccc4)[C@H](c4ccccc4)N3[C@@H]2c2ccc(O)cc2)cc1,-0.0029
18,COC(=O)[C@@]1(Cc2ccc(F)cc2)[C@H]2c3cc(C(=O)N4CCCC4)n(Cc4ccc(S(C)(=O)=O)cc4)c3C[C@H]2CN1C(=O)c1ccccc1,-1.46
19,O=C1C2C=CC(C(O)c3cccc4ccccc34)N(Nc3ccccc3F)C2C(=O)N1c1ccccc1 (stereo not drawn),0.71
20,CCCC[C@@H]1C[C@H]1[C@@H](NC(=O)c1ccco1)c1ccccc1C(F)(F)F,-0.7
21,CC(C)NC(=O)[C@@]1(c2ccc([N+](=O)[O-])cc2)CC(=O)N(C2CCCCC2)[C@@H]1c1ccc(CO)cc1I,-1.63
22,C=CCOC(=O)[C@H]1[C@@H]2C(=O)O[C@@H](c3ccccc3)[C@@H](c3ccccc3)N2[C@@H](c2ccc(OCCOC(=O)[C@H]3C[C@H]4C(=O)N[C@@H](CCCCNC(C)=O)C(=O)N4[C@H]3c3ccc(O)cc3)cc2)[C@]12C(=O)Nc1ccc(I)cc12,-1.39
23,Cc1ccc(S[C@]2(C(=O)NC3CC3)CC(=O)N(Cc3ccccc3)[C@@H]2c2ccc(CO)cc2I)cc1,-0.0873
24,CC1CC/C=C\[C@H]2OC34C=CCN(C(C)(C)C)C(=O)[C@H]3N(CCO)C(=O)[C@@H]4C2C(=O)O1 (stereo partly drawn),-0.162
25,C=CCC(OC(C)=O)[C@@H]1[C@@H](N(Cc2ccc(-c3ccccc3)cc2)C(=O)Cc2ccc(OC)cc2)c2cc(OCCCO)ccc2N1C(=O)Cc1ccc2ccccc2c1 (stereo partly drawn),-0.874
26,COC(=O)C(CC#Cc1ccc2c(c1)[C@]1(C(=O)N2)[C@H](C(=O)Nc2nc3ccccc3s2)[C@H]2C(=O)O[C@H](c3ccccc3)[C@H](c3ccccc3)N2[C@@H]1c1ccc(O)cc1)C(=O)OC,-1.89
27,O=C1C[C@@](C(=O)NCCN2CCOCC2)(c2ccc([N+](=O)[O-])cc2)[C@@H](c2ccc(CO)cc2I)N1CC12CC3CC(CC(C3)C1)C2,-2.04
28,CCCCCN1CC=CC23O[C@@H]4C=CCCOC(=O)C4[C@H]2C(=O)N(CCCCCO)[C@@H]3C1=O (stereo partly drawn),0.798
